These results are taken from PubChem BioAssay (EPA / NIEHS).

Values joined by “and” are separate entries in the source; they are usually repeats but may differ in a detail not shown here. Equal values may be shown once. Results filed as inconclusive are left out. Where a structure was tested more than once in an assay, its records may differ in their call. Active and inactive are the calls of the source. How the source made its calls: active means hit-call score of the fitted dose curve at least 0.9, where 1 is the maximum; inconclusive means response in the unintended direction; inactive means score below 0.9.

In experiment [1] the test system is guinea pig Dopamine Transporter (DAT), gene 100714898. The experiment can be described thus: NVS_TR_gDAT: NovaScreen (NVS) Transporter Assay for guinea pig Dopamine Transporter (DAT) (AID 2283369).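 Further: active compounds lower bound radioligand signal relative to DMSO.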 A digest of the protocol:
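Primary pass: duplicate wells at 25 uM, threshold e.g. 30% inhibition. Follow-up: singleton concentration-response, highest 50 uM. Radioligand binding on guinea pig striatal membranes, 2 h, filtration scintillation detection.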

Experiment [2] has as its target human Dopamine Transporter (DAT), SLC6A3 (gene 6531) (UniProt Q01959). The experiment can be described thus: NVS_TR_hDAT: NovaScreen (NVS) Transporter Assay for human Dopamine Transporter (DAT) (AID 2283374).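 Further: activity means loss of bound radioligand signal relative to DMSO.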 A digest of the protocol: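 Cell-free radioligand displacement binding at human DAT, 1 h after dosing, with filtration and scintillation counting. Primary screen in duplicate at 25 uM, actives then in concentration series. Loss of bound signal versus DMSO scored.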

Experiment [3] addresses Estrogen receptor beta (Homo sapiens) (UniProt Q92731). The experiment can be described thus: OT_ER_ERbERb_1440: Odyssey Thera (OT) 24-hour HEK293T Protein-Complementation Assay for Estrogen Receptor-beta/-beta Homodimer (AID 2283380).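 Further: scored as signal increase over DMSO baseline for both agonists and antagonists.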 In a few lines: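 HEK293T cells stably expressing ER beta LBD (aa 310-547) homodimer fragment-complementation reporter, dosed 24 h. Cells formaldehyde-fixed, Draq5-stained; gain in nuclear (agonist) or nuclear plus cytoplasmic (antagonist) fluorescence versus DMSO read by laser scanning cytometry.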

For experiment [4], the target named is Agonist Androgen Response Element (ARE), AR (gene 367) (UniProt P10275). The experiment can be described thus: OT_AR_ARELUC_AG_1440: Odyssey Thera (OT) 24-hour CHO-K1 Luciferase Assay for Agonist Androgen Response Element (ARE) (AID 2283379). A digest of the protocol: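 CHO-K1 cells carrying an ARE-driven luciferase reporter were exposed to compounds for 24 h. Luminescence was then read after adding a D-luciferin/ATP mix, and activity was scored as a gain in signal over DMSO vehicle.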

The target in experiment [5] is human Serotonin Transporter (SERT), SLC6A4 (gene 6532) (UniProt P31645). Put plainly: NVS_TR_hSERT: NovaScreen (NVS) Transporter Assay for human Serotonin Transporter (SERT) (AID 2283372). In a few lines: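 Radioligand binding to native SERT in human platelet membranes, read by filter-based scintillation counting 1 h after dosing. Primary screen in duplicate at 25 uM; actives followed up in concentration series; loss of signal versus DMSO baseline.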

Experiment [6] has as its target rat Serotonin Transporter (SERT), Slc6a4 (gene 25553) (UniProt P31652). The experiment can be described thus: NVS_TR_rSERT: NovaScreen (NVS) Transporter Assay for rat Serotonin Transporter (SERT) (AID 2283375). A digest of the protocol:
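Using rat forebrain membrane SERT, test chemicals compete with a radioligand for 1 hour, and bound counts are taken by filter-based scintillation. Screening starts at 25 uM in duplicate, followed by concentration series for actives.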

The target of experiment [7] is Norway rat Vesicular Monoamine Transporter (VMAT2), neurotransmitter transporter, Slc18a2 (gene 25549) (UniProt Q01827). The experiment can be described thus: NVS_TR_rVMAT2: NovaScreen (NVS) Transporter Assay for Norway rat Vesicular Monoamine Transporter (VMAT2), neurotransmitter transporter (AID 2283376).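 Further: actives lower the bound radioligand signal below the DMSO level.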 In a few lines: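 Radioligand displacement binding on rat forebrain tissue preparation, filter-based scintillation read-out 1 hour after dosing. Primary screen in duplicate at 25 uM, then concentration series for actives; loss of signal versus DMSO.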

The target of experiment [8] is human Norepinephrine Transporter (NET), SLC6A2 (gene 6530) (UniProt P23975). The experiment can be described thus: NVS_TR_hNET: NovaScreen (NVS) Transporter Assay for human Norepinephrine Transporter (NET) (AID 2283377).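 On AC50: displacement of radioligand from human NET seen as loss of scintillation signal.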 In a few lines:
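Cell-free radioligand binding using CHO-derived membrane protein expressing human NET, read by filter scintillation counting 1 h after dosing; loss of signal vs DMSO. Initial duplicate screen at 25 uM, actives retested in concentration series.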

The test system of experiment [9] is rat Norepinephrine Transporter (NET), gene 83511. Put plainly: NVS_TR_rNET: NovaScreen (NVS) Transporter Assay for rat Norepinephrine Transporter (NET) (AID 2283373). In a few lines: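 Rat forebrain membranes; radioligand binding measured by filter-based scintillation counting 1 hour after dosing. Loss of specific binding versus DMSO baseline scored; primary screen in duplicate at 25 uM, actives followed up in concentration series.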

Experiment [10] concerns the target mouse Estrogen Receptor alpha (Era), Esr1 (gene 13982) (UniProt P19785). Put plainly: NVS_NR_mERa: NovaScreen (NVS) Nuclear Receptor Binding Assay for mouse Estrogen Receptor alpha (Era) (AID 2283378).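 Further: hit means loss of bound radioligand signal relative to DMSO.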 A digest of the protocol: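 Measurements come from scintillation counting after filtration, taken 18 hours after chemicals were added to a cell-free mouse Era preparation with radioligand. Screening was duplicate at 25 uM, with concurrent positive and negative controls and confirmatory concentration series for actives.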

Sequence of Estrogen receptor beta (Homo sapiens) (Q92731 whole entry, looked up, the tested form may be a part): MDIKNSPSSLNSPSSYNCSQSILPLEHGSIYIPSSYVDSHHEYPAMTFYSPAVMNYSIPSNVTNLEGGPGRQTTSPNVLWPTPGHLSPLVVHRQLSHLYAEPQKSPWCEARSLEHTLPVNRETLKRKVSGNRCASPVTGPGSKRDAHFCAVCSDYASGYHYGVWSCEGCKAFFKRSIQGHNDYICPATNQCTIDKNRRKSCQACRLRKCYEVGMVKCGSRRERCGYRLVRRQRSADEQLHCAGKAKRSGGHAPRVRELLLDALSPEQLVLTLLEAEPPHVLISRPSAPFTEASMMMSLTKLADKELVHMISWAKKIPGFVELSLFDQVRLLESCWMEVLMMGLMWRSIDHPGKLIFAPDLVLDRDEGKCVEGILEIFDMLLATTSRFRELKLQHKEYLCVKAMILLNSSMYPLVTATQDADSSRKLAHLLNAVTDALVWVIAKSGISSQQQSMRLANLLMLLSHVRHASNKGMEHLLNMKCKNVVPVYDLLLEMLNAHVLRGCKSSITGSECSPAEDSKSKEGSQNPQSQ
Sequence of Agonist Androgen Response Element (ARE), AR (gene 367) (P10275 whole entry, looked up): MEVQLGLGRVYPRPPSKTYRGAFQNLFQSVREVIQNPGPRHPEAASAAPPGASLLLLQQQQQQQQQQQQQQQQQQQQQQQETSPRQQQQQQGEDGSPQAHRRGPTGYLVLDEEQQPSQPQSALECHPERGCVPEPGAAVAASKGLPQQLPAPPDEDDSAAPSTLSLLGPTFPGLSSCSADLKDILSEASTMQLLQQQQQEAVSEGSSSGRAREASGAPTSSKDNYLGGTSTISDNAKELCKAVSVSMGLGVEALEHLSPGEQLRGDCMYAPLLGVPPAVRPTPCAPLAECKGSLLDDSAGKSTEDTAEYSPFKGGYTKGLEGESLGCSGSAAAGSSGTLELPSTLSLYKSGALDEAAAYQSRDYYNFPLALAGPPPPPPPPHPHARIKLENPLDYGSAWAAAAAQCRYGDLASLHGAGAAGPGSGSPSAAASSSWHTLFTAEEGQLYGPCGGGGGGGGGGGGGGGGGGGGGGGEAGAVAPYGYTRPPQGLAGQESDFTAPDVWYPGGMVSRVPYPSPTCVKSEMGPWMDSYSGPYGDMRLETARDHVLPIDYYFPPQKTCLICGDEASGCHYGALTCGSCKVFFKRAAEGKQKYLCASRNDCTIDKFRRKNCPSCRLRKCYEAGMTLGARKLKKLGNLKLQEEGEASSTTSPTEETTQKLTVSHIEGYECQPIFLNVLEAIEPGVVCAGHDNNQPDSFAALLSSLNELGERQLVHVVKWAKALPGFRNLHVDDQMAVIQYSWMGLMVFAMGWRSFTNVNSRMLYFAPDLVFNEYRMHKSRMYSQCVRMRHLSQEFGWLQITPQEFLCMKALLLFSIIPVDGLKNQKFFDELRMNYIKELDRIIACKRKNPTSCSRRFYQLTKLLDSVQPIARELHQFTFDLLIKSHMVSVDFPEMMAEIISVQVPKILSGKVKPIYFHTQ
Sequence of Norway rat Vesicular Monoamine Transporter (VMAT2), neurotransmitter transporter, Slc18a2 (gene 25549) (Q01827 whole entry, looked up): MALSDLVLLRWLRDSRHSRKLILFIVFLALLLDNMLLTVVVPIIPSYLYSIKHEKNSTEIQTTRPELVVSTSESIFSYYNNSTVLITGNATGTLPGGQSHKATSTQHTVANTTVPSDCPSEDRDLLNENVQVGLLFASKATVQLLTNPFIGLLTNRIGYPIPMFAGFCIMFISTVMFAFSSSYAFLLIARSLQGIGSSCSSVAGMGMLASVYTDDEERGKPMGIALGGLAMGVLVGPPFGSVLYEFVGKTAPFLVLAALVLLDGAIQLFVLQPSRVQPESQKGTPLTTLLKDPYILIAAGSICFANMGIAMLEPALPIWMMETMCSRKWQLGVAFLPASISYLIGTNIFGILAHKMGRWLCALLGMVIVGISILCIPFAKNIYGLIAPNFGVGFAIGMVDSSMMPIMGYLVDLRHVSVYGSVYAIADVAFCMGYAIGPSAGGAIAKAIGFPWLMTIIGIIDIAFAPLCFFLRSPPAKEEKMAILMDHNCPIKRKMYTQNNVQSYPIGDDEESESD
Sequence of human Serotonin Transporter (SERT), SLC6A4 (gene 6532) (P31645 whole entry, looked up): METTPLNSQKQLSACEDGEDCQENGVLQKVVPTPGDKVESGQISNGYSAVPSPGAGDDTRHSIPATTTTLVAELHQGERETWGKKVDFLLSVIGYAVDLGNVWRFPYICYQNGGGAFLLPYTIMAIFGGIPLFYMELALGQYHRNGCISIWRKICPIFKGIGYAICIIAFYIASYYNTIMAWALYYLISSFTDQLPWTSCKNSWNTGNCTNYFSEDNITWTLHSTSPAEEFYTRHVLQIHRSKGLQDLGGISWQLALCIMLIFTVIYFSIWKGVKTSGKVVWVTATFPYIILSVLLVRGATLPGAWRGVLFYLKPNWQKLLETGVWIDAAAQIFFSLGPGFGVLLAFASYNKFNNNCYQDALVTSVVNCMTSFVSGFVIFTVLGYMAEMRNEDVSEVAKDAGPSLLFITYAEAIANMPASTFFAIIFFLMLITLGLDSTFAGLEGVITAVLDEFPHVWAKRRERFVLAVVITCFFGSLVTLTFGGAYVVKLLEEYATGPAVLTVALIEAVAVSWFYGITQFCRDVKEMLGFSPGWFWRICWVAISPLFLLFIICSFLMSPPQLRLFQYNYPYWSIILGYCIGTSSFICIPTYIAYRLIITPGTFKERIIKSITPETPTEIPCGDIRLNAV
Sequence of human Norepinephrine Transporter (NET), SLC6A2 (gene 6530) (P23975 whole entry, looked up): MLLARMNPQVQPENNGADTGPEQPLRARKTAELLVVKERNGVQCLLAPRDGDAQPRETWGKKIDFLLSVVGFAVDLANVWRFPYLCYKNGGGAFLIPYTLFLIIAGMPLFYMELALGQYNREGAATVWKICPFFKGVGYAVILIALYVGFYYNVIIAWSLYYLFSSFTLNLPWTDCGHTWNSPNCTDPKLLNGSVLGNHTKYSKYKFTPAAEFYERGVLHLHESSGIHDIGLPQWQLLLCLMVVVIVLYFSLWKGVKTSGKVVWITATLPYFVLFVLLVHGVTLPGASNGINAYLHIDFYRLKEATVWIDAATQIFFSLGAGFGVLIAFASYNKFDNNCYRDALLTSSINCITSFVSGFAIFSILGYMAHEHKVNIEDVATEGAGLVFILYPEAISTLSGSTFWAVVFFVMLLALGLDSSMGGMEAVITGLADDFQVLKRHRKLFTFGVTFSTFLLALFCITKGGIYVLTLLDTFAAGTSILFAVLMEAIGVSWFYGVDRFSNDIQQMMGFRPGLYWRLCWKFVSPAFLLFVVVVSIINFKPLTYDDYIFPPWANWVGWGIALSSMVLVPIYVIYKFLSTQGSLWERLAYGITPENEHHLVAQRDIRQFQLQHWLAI
Sequence of human Dopamine Transporter (DAT), SLC6A3 (gene 6531) (Q01959 whole entry, looked up): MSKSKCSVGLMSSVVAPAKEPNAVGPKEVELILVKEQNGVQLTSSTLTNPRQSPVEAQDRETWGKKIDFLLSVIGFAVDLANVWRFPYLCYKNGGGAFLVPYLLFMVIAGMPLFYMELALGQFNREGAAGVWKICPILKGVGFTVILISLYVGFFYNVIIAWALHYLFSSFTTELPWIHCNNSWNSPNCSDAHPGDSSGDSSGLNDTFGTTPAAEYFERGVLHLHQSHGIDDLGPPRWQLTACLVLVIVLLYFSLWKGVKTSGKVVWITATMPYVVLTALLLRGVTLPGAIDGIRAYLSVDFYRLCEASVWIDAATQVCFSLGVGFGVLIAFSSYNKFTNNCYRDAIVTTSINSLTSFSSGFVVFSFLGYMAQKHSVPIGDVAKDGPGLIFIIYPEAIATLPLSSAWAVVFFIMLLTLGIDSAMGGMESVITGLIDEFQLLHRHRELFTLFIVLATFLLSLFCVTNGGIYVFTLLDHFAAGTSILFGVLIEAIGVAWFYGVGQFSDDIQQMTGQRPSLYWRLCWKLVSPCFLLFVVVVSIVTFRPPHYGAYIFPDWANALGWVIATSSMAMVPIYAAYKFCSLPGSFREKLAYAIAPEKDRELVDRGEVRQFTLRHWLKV
Sequence of rat Serotonin Transporter (SERT), Slc6a4 (gene 25553) (P31652 whole entry, looked up): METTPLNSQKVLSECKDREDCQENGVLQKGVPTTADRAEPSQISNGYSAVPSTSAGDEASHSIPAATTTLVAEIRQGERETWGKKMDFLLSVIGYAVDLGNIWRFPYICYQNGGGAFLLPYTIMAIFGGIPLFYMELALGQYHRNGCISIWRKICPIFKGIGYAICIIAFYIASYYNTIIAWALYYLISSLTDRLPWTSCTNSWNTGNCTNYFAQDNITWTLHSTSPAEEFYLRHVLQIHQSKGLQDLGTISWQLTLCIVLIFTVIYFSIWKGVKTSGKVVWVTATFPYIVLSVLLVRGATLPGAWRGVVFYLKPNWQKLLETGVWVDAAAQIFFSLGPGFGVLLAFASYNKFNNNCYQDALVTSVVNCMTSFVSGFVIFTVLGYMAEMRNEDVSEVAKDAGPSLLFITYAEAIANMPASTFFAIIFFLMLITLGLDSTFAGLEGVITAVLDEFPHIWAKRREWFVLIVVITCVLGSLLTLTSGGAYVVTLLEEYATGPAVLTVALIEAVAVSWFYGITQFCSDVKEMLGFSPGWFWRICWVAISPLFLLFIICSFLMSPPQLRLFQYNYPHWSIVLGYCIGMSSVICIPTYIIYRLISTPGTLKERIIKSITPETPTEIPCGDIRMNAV

The term AC50 denotes the concentration giving half of the maximal activity seen. Turning to `ClC1C(Cl)C(Cl)C(Cl)C(Cl)C1Cl` (centres undefined), the AC50 is 9.83 µM (active) and 3.74 µM (active) in experiment [1]; 5.04 µM (active) and 18.5 µM (active) and 14.4 µM (active) in experiment [2]. Moreover, in [3], the call was inactive.
`O=S1OCC2C(CO1)C1(Cl)C(Cl)=C(Cl)C2(Cl)C1(Cl)Cl` (centres undefined): the values for the AC50 in experiment [1] and in [2] were 17.7 µM (active) and 10.9 µM (active), respectively.
For `CCC(C)(C)C(=O)OC1=C(c2ccc(Cl)cc2Cl)C(=O)OC12CCCCC2`, the molecule was called inactive in [2], in [4] and in experiment [3].
In the case of `CCCN(CCOc1c(Cl)cc(Cl)cc1Cl)C(=O)n1ccnc1`, the AC50 in experiment [1] was 6.57 µM (active); in experiment [5] it was 2.17 µM (active); in [2], 6.06 µM (active); in experiment [6] it was 3.82 µM (active); in [7], 7.49 µM (active); in experiment [8] it was 5.14 µM (active). In addition, the molecule was classed as inactive in [3].
As to `CCC(C)Nc1c([N+](=O)[O-])cc(C(C)(C)C)cc1[N+](=O)[O-]` (centres undefined), the AC50 in experiment [2] was 8.98 µM (active); in experiment [3], 38.5 µM (active).
In the case of `N#Cc1c(Cl)c(Cl)c(Cl)c(C#N)c1Cl`, in experiment [5], the molecule was called inactive. In addition, the AC50 in [6] is 8.2 µM (active); in [3], 0.338 µM (active).
As to `CCCN(CCC)c1c([N+](=O)[O-])cc(C(F)(F)F)cc1[N+](=O)[O-]`, the molecule was called inactive in experiment [1] and in experiment [4]. For the same molecule, the AC50 in experiment [2] was 25 µM (active).
On to `O=S(=O)(O)C(F)(F)C(F)(F)C(F)(F)C(F)(F)C(F)(F)C(F)(F)C(F)(F)C(F)(F)F`, for which the molecule was classed as inactive in [8].
On to `COP(=S)(OC)Oc1ccc(SC)c(C)c1`, for which, in experiment [2], the AC50 is 7.96 µM (active). In addition, in experiment [3], the molecule was called inactive.
As for `CC(C)OC(=O)Nc1cccc(Cl)c1`, the molecule was called inactive in experiment [1] and in [3]. Also, the values for the AC50 in experiment [2] and in [8] were 16.3 µM (active) and 6.63 µM (active), respectively.
Consider `CCN(CC)C(=O)SCc1ccc(Cl)cc1`, for which, in [2], the AC50 was 7.71 µM (active).
Take `O=C(Nc1ccccc1)Nc1cnns1`: the AC50 in experiment [7] was 5.31 µM (active). For the same molecule, the molecule was called inactive in [3].
Consider `Oc1ccc(Cl)cc1Cc1ccccc1`, for which the AC50 was 12.8 µM (active) [middle of 5 runs] in experiment [1]; 18.6 µM (active) [middle of 6 runs] in [9]; 3.69 µM (active) [middle of 8 runs] in experiment [2]; 13.8 µM (active) in [7]; 3.98 µM (active) [middle of 6 runs] in experiment [8]; 12 µM (active) in experiment [3]. For the same molecule, the result in experiment [1], in [6], in experiment [7] and in experiment [4] was inactive.
As for `CCOC1Oc2ccc(OS(C)(=O)=O)cc2C1(C)C` (centres undefined), the call in [4] and in [3] was inactive.
For the molecule `CC1(C)C(C=C(Cl)Cl)C1C(=O)OC(C#N)c1ccc(F)c(Oc2ccccc2)c1` (centres undefined), the AC50 in [2] was 2.03 µM (active). Further, in experiment [3], the molecule was called inactive.
For the molecule `CC(C)(C)C(O)C(Oc1ccc(Cl)cc1)n1cncn1` (centres undefined), the half-maximal activity concentration (AC50) in experiment [1] was 1.08 µM (active) and 1.75 µM (active) and 869 nM (active); in experiment [3], 55.6 µM (active).
In the case of `Oc1cc(Cl)ccc1Oc1ccc(Cl)cc1Cl`, the AC50 was 25.5 µM (active) and 25 µM (active) in experiment [1]; 13.7 µM (active) [middle of 4 runs] in [9]; 21.3 µM (active) [middle of 4 runs] in [2]; 585 nM (active) [middle of 4 runs] in experiment [8]. Besides, the result in experiment [3] was inactive.
Take `CC[C@H](C)[C@H]1O[C@]2(C=C[C@@H]1C)C[C@@H]1C[C@@H](C/C=C(\C)[C@@H](O[C@H]3C[C@H](OC)[C@@H](O[C@H]4C[C@H](OC)[C@@H](O)[C@H](C)O4)[C@H](C)O3)[C@@H](C)/C=C/C=C3\CO[C@@H]4[C@H](O)C(C)=C[C@@H](C(=O)O1)[C@]34O)O2` (tested in a mixture with another compound): the AC50 in experiment [2] is 11.3 µM (active); in experiment [8], 5.03 µM (active).
Turning to `COP(=S)(OC)Oc1ccc([N+](=O)[O-])cc1`, the AC50 in [1] was 20.1 µM (active); in experiment [5] it was 11.3 µM (active); in [2], 25 µM (active); in experiment [6], 12.6 µM (active). Besides, the molecule was called inactive in experiment [10] and in experiment [3].
On to `N#CN`, for which the AC50 in experiment [8] was 13 µM (active). In addition, in [3], the outcome was inactive.
On to `CC(C)N(C(=O)COc1nnc(C(F)(F)F)s1)c1ccc(F)cc1`, for which the figures for the AC50 in [5], in experiment [2] and in [6] were 7.81 µM (active), 13.6 µM (active) and 8.58 µM (active), respectively. In addition, the molecule was called inactive in experiment [3].
In the case of `Cc1[nH]c(=O)n(C(C)(C)C)c(=O)c1Cl`, the outcome in experiment [4] was inactive.
